Here are results for 11 molecules from PubChem BioAssay (NCI).

The panel holds about 83,000 compounds, 20% with a hit somewhere; the sample as a whole holds those more often.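 The endpoint reported here, percent growth, reads 100 for growth as untreated, 0 for no net growth and -100 for all cells dead.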 Values without a mark were called inactive. Activity calls are given as the source filed them. Rule for the calls: active = growth percent below 10; inactive = the rest.

Among the test systems are NCI-H23 lung; NCI-H226 lung; NCI-H322M lung; HOP-62 NSCLC; NCI-H460 lung; 786-0 renal; COLO 205 colon; DU-145 prostate; K-562 leukemia; MALME-3M melanoma; MDA-MB-231 breast; RXF 393 renal; SF-268 CNS; SF-295 CNS; SF-539 CNS; M14 melanoma; HOP-92 NSCLC; NCI-H522 lung; A549/ATCC NSCLC; UACC-257 melanoma.
Assay in all cases: NCI-60 one-dose screen, 48 h (100 = growth as untreated, 0 = no growth, -100 = all killed)
What all share (details): 10 µM

As for `COc1ccc(/C=C/c2cccc[n+]2C)cc1`, the growth with NCI-H23 lung was 100%; with NCI-H226 lung, 101%; in the assay with NCI-H322M lung, 93.5%; with HOP-62 NSCLC, 77.5%; in the assay on NCI-H460 lung, 106%; with 786-0 renal it was 94.3%. Besides, the growth with COLO 205 colon was 42.1%; in the assay on DU-145 prostate, 111%; in the assay on K-562 leukemia, 100%; in the assay on MALME-3M melanoma, 94.6%; with MDA-MB-231 breast, 111%; in the assay on RXF 393 renal it was 101%. The growth with SF-268 CNS was 97.2%; in the assay with SF-295 CNS, 99.1%; in the assay with SF-539 CNS it was 103%; in the assay on M14 melanoma, 103%.
For the molecule `Cc1cc(=O)cc(C)n1-c1ccccc1`, the growth is 96.5% with NCI-H23 lung; 96.3% with NCI-H226 lung; 106% with NCI-H322M lung; 99.6% in the assay with HOP-62 NSCLC; 90.6% with HOP-92 NSCLC; 102% in the assay with NCI-H522 lung. Also, the growth is 99.1% in the assay on A549/ATCC NSCLC; 90% with 786-0 renal; 106% in the assay with COLO 205 colon; 121% in the assay with DU-145 prostate; 105% in the assay with K-562 leukemia; 99.3% with MALME-3M melanoma. Also, the growth with MDA-MB-231 breast is 106%; in the assay with RXF 393 renal, 104%; with SF-268 CNS, 109%; in the assay on SF-295 CNS, 96.3%; in the assay with SF-539 CNS, 102%; in the assay with UACC-257 melanoma, 106%. In addition, the growth with M14 melanoma is 101%.
In the case of `Cc1cc(C)c(N)c(S(=O)(=O)O)c1`, the growth in the assay on NCI-H23 lung was 92%; in the assay on NCI-H226 lung it was 96.4%; in the assay on NCI-H322M lung it was 108%; in the assay on HOP-62 NSCLC, 91.8%; with HOP-92 NSCLC, 99%; in the assay with NCI-H522 lung, 97%. Further, the growth in the assay with A549/ATCC NSCLC is 114%; in the assay with 786-0 renal it was 97.2%; with DU-145 prostate, 129%; in the assay with K-562 leukemia it was 113%; in the assay with MALME-3M melanoma, 104%; with MDA-MB-231 breast, 97.8%. Further, the growth with RXF 393 renal is 133%; in the assay on SF-268 CNS, 115%; in the assay on SF-295 CNS, 104%; with SF-539 CNS, 84.4%; with UACC-257 melanoma, 122%.
Turning to `CC1(C)N=C(N)N=C(N)N1c1ccc(Cl)cc1`, the growth with NCI-H23 lung is 37.2%; with NCI-H226 lung it was 76.1%; in the assay on NCI-H322M lung it was 59.2%; with HOP-62 NSCLC, 36.9%; in the assay on HOP-92 NSCLC it was 132%; with NCI-H522 lung, 46.6%. Further, the growth is 27.4% in the assay on A549/ATCC NSCLC; 17.7% in the assay on 786-0 renal; 55.2% in the assay on DU-145 prostate; 20.1% in the assay on K-562 leukemia; 63.4% with MALME-3M melanoma; 69% in the assay on MDA-MB-231 breast. In addition, the growth with RXF 393 renal is 71%; in the assay with SF-268 CNS, 36.6%; in the assay with SF-295 CNS, 4.05% (active); in the assay on SF-539 CNS, 22.7%; in the assay on UACC-257 melanoma, 64%.
For `CCCCCC(C)(CC(=O)O)CC(=O)O`, the growth in the assay with NCI-H23 lung was 115%; in the assay on NCI-H226 lung, 97%; in the assay on NCI-H322M lung, 113%; with HOP-62 NSCLC, 101%; in the assay with HOP-92 NSCLC, 119%; in the assay with A549/ATCC NSCLC it was 101%. For the same molecule, the growth is 107% in the assay with 786-0 renal; 116% in the assay on COLO 205 colon; 122% with DU-145 prostate; 106% in the assay with K-562 leukemia; 138% with MDA-MB-231 breast; 101% in the assay on RXF 393 renal. In addition, the growth with SF-268 CNS is 122%; in the assay on SF-539 CNS it was 105%; in the assay on UACC-257 melanoma, 101%; in the assay with M14 melanoma, 109%.
As to `CCOC(=O)C(=O)C=P(c1ccccc1)(c1ccccc1)c1ccccc1`, the growth was 99.4% with NCI-H23 lung; 108% with NCI-H226 lung; 98.2% with NCI-H322M lung; 98.1% in the assay with HOP-62 NSCLC; 96.5% in the assay on HOP-92 NSCLC; 90.1% in the assay with NCI-H522 lung. The growth with A549/ATCC NSCLC was 100%; with 786-0 renal, 101%; with COLO 205 colon, 110%; in the assay with DU-145 prostate, 103%; with K-562 leukemia it was 107%; in the assay with MALME-3M melanoma, 102%. Besides, the growth in the assay on MDA-MB-231 breast was 99.2%; with RXF 393 renal, 106%; in the assay on SF-268 CNS, 97.9%; with SF-295 CNS it was 97.8%; in the assay on SF-539 CNS it was 103%; in the assay on UACC-257 melanoma, 111%. Further, the growth in the assay with M14 melanoma was 109%.
As to `OC1CCCc2ccccc21` (stereo unspecified), the growth in the assay with NCI-H23 lung was 104%; in the assay with NCI-H226 lung, 104%; in the assay with NCI-H322M lung it was 89.6%; in the assay with HOP-62 NSCLC, 104%; with HOP-92 NSCLC it was 112%; in the assay with A549/ATCC NSCLC it was 51.3%. Moreover, the growth in the assay with 786-0 renal was 103%; with COLO 205 colon it was 115%; with DU-145 prostate it was 114%; in the assay with K-562 leukemia it was 97.9%; in the assay with MALME-3M melanoma, 78.8%; in the assay with MDA-MB-231 breast, 117%. The growth is 116% with SF-268 CNS, 93.2% in the assay with SF-295 CNS, 96.4% with SF-539 CNS and 113% in the assay with M14 melanoma.
For the molecule `Cc1ccc(C(=O)c2ccccc2)c(C)c1`, the growth with NCI-H23 lung was 99.6%; in the assay on NCI-H226 lung it was 104%; with NCI-H322M lung, 105%; with HOP-62 NSCLC, 95%; in the assay on HOP-92 NSCLC, 111%; with A549/ATCC NSCLC, 110%. The growth in the assay with COLO 205 colon is 109%; with DU-145 prostate, 104%; in the assay with K-562 leukemia, 125%; with MALME-3M melanoma, 120%; in the assay with MDA-MB-231 breast, 97.8%; in the assay on RXF 393 renal, 116%. The growth in the assay with SF-268 CNS was 102%; in the assay with SF-295 CNS it was 136%; in the assay with SF-539 CNS, 98.9%; with UACC-257 melanoma, 112%.
For the molecule `Cc1cc2ccccc2c(O)c1C#N`, the growth in the assay on NCI-H23 lung was 91.1%; in the assay on NCI-H226 lung, 102%; in the assay with NCI-H322M lung it was 119%; in the assay on HOP-62 NSCLC, 85.5%; with NCI-H460 lung it was 107%; in the assay on A549/ATCC NSCLC it was 107%. Also, the growth with COLO 205 colon was 112%; in the assay with DU-145 prostate, 120%; in the assay with K-562 leukemia it was 92.8%; in the assay on MALME-3M melanoma it was 126%; in the assay with MDA-MB-231 breast, 98.9%; with RXF 393 renal, 118%. Also, the growth is 103% in the assay with SF-268 CNS, 116% in the assay on SF-295 CNS, 110% in the assay on SF-539 CNS and 106% in the assay with UACC-257 melanoma.
Consider `O=C(O)CSCSCC(=O)O`, for which the growth in the assay on NCI-H23 lung is 99.8%; in the assay on NCI-H226 lung it was 95.2%; in the assay on NCI-H322M lung, 108%; in the assay with HOP-62 NSCLC, 91.5%; in the assay on NCI-H460 lung it was 104%; with 786-0 renal it was 103%. Also, the growth with COLO 205 colon was 100%; with DU-145 prostate, 111%; with K-562 leukemia, 97.8%; in the assay on MALME-3M melanoma it was 105%; in the assay on MDA-MB-231 breast, 107%; in the assay on RXF 393 renal, 97%. Also, the growth in the assay with SF-268 CNS was 110%; with SF-295 CNS, 96.6%; with SF-539 CNS it was 98.3%; in the assay with M14 melanoma it was 108%.
With `Cc1cc2nc(CC(=O)c3cccc([N+](=O)[O-])c3)c(=O)[nH]c2cc1C`, the growth was 80.3% with NCI-H23 lung; 90.7% in the assay on NCI-H226 lung; 93.8% in the assay on NCI-H322M lung; 101% in the assay on HOP-62 NSCLC; 74.9% in the assay with HOP-92 NSCLC; 70.4% in the assay on NCI-H522 lung. The growth was 97.9% with A549/ATCC NSCLC; 85.5% in the assay with 786-0 renal; 110% in the assay on COLO 205 colon; 100% with DU-145 prostate; 73.7% in the assay with K-562 leukemia; 98.5% in the assay with MALME-3M melanoma. In addition, the growth was 107% in the assay on RXF 393 renal; 98.1% with SF-268 CNS; 75.4% in the assay with SF-295 CNS; 88.2% with SF-539 CNS; 97% in the assay on UACC-257 melanoma; 81.4% with M14 melanoma.
